{
  "source": "PubChem BioAssay (NCATS)",
  "key": {"[1]": {"molecular_target": "RecQ-like DNA helicase BLM (Homo sapiens) (UniProt P54132)", "sequence (P54132 whole entry, looked up)": "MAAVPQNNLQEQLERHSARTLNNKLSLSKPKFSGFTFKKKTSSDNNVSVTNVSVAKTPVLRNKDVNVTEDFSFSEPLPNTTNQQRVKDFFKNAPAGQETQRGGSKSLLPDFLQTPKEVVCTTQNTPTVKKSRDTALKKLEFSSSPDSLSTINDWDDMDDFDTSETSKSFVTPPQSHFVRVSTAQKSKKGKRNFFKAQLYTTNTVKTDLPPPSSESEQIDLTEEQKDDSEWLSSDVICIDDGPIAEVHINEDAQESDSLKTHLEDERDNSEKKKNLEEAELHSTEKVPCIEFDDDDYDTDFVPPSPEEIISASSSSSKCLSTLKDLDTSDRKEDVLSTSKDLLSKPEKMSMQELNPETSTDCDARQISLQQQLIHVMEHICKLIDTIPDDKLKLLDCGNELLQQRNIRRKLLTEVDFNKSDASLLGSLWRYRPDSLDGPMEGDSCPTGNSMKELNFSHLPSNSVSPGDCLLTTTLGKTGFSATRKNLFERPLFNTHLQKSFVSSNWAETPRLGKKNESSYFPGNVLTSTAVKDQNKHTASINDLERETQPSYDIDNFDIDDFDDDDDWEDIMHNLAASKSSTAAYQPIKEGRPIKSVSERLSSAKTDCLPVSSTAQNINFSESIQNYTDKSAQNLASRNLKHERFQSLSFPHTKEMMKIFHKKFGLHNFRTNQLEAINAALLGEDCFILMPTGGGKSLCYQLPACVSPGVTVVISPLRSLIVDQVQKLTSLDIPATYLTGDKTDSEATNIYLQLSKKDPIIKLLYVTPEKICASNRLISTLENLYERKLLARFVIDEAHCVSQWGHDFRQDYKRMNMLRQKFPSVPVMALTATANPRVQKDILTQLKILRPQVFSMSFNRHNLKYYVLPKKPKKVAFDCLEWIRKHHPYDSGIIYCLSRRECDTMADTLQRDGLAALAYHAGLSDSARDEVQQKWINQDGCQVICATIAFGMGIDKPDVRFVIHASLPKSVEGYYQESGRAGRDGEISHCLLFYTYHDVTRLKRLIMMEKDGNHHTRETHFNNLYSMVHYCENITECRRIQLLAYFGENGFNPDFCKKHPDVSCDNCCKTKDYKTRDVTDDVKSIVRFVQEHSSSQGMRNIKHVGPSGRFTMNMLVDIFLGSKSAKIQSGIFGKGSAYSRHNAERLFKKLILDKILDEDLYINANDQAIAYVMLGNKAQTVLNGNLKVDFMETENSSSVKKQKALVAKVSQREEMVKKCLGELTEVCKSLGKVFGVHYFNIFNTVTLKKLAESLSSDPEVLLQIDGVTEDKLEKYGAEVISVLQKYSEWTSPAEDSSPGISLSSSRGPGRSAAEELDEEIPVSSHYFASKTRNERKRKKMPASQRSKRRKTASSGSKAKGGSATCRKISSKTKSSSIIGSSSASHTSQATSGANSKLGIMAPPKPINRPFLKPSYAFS", "experiment": "qHTS Validation Assay for Inhibitors of Bloom's syndrome helicase (BLM) (AID 2364); further: potency means the concentration at half of the fitted maximal effect", "summary_of_the_method": "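50 nM BLM preincubated 15 min at room temperature with compound in pH 8.0 Tris buffer containing 2.5 ug/ml poly(dI-dC); started with 200 nM TAMRA/BHQ-2 forked duplex and 2 mM ATP (final). Unwinding read as TAMRA fluorescence increase, two reads 2 h apart.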"}, "[2]": {"molecular_target": "Thioredoxin reductase 1, cytoplasmic (Rattus norvegicus) (UniProt O89049)", "sequence (O89049 whole entry, looked up)": "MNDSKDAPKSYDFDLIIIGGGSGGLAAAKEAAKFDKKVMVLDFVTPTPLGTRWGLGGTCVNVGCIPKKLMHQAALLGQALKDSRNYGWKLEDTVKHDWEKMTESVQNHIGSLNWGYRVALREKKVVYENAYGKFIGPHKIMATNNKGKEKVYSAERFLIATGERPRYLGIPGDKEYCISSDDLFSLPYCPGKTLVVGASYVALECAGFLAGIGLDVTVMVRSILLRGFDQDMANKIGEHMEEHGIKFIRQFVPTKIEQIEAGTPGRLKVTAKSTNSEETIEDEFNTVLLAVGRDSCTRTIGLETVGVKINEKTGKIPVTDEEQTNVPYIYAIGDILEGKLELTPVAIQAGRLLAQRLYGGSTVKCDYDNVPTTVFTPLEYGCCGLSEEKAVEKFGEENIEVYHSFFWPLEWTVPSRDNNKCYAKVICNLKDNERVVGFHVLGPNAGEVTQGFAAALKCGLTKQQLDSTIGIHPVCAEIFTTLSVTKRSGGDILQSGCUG", "experiment": "qHTS Assay for Substrates of Mammalian Selenoprotein Thioredoxin Reductase 1 (TrxR1) (AID 488772);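 further: 0% is about no effect; a drop in NADPH fluorescence below the no-compound background marks a TrxR1 substrate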", "summary_of_the_method": "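In this dual-purpose format, potential substrates are identified from the first fluorescence read after selenite addition, not from the 8-minute delta. Rat enzyme is preincubated with NADPH and then with compound at ~22 deg C.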"}, "[3]": {"experiment": "Validation screen for small molecules that induce genotoxicity in human embryonic kidney (HEK293T) cells expressing luciferase-tagged ELG1 (AID 493106); further: 0% is about no effect", "summary_of_the_method": "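qHTS format; 2,000 HEK293T ELG1-luc cells/well; 23 nL compound via pin tool; 16 hr, 37 °C/5% CO2; ONE-Glo, 30 min RT; luminescence read.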"}, "[4]": {"experiment": "qHTS profiling for inhibitors of Plasmodium falciparum (3D7) proliferation (AID 743322; call rule not given here;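 further: infected erythrocytes exposed to compound for 72 h before lysis; 100% = DMSO vehicle wells and 0% = 0.29 µM artemisinin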)", "conditions": "P. falciparum 3D7 proliferation; at 28.7 µM (top of the series)", "summary_of_the_method": "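Parasite DNA was quantified by SYBR Green I fluorescence (ex 485, em 535 nm) after overnight lysis in saponin/Triton buffer at room temperature. Cultures at 0.3% parasitemia and 2.5% hematocrit were first exposed to compound for 72 h at 37 C; signals were normalised to artemisinin (0.29 uM) and vehicle wells.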"}, "[5]": {"experiment": "qHTS profiling for inhibitors of Plasmodium falciparum (DD2) proliferation (AID 743323; call rule not given here)", "conditions": "lower = more inhibition; at 28.7 µM (top of the series)", "summary_of_the_method": "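1536-well qHTS; infected RBCs 0.3% parasitemia/2.5% Hct final; cpd 72 h 37 C 5% CO2; lysis buffer + SYBR Green I, o/n RT dark; FI 485/535; norm. to 0.29 uM artemisinin and DMSO, plate-stack corrected.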"}, "[6]": {"experiment": "qHTS assay for small molecule antagonists of peroxisome proliferator-activated receptor delta signaling (AID 588535);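 further: cells co-treated with a PPAR-delta agonist as stimulator during compound exposure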", "conditions": "HEK293T PPARd-UAS-bla, beta-lactamase FRET ratio, 18 h; 460 nm channel", "summary_of_the_method": "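Beta-lactamase reporter read-out (405 nm excitation, 460/530 nm emission) after CCF4 loading for 2 hrs at RT. HEK293T PPAR-delta-UAS-bla cells, 2% charcoal/dextran FBS, compounds for 18 hrs at 37 C. Hill fit gave IC50 and efficacy.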"}, "[7]": {"experiment": "qHTS assay to identify small molecules that stimulate interleukin-8 (IL-8) secretion (AID 651758; active means well fitted activation curve with a large enough effect in the signal ratio; the % refers to the signal ratio; further: 0% is about no effect)", "summary_of_the_method": "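Compounds are added to THP-1 cells (2000 per well) and left 16 hrs at 37 C. A labeled anti-IL-8 antibody pair is then added, and IL-8 secretion is measured by time-resolved FRET after 1-3 hrs at room temperature.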"}, "[8]": {"molecular_target": "DNA repair nuclease/redox regulator APEX1 (Homo sapiens) (UniProt P27695)", "sequence (P27695 whole entry, looked up)": "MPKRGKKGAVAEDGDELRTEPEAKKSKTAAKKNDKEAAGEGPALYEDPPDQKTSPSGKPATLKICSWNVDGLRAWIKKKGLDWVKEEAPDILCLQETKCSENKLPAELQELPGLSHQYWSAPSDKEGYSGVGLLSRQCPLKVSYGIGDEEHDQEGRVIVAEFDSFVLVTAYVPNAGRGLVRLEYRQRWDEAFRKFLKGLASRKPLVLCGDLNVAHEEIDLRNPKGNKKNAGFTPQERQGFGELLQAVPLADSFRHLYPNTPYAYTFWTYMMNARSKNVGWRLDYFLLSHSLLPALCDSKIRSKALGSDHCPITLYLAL", "experiment": "qHTS Validation Assay for Inhibitors of the Human Apurinic/apyrimidinic Endonuclease 1 (APE1) (AID 1705; further: potency means the concentration at half of the fitted maximal effect)", "summary_of_the_method": "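Endonuclease activity of human APE1 is followed as dequenching when the enzyme incises a tetrahydrofuran abasic site in a short duplex labelled 5'-TAMRA/3'-BHQ-2 (50 nM final), after 15 min enzyme–compound preincubation at room temperature.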"}, "[9]": {"experiment": "qHTS for differential inhibitors of proliferation of Plasmodium falciparum line 3D7 (AID 1876); further: potency means the concentration at half of the fitted maximal effect"}, "[10]": {"experiment": "qHTS for differential inhibitors of proliferation of Plasmodium falciparum line HB3 (AID 1886);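 further: potency means the concentration at half of the fitted maximal effect; parasites grown with compound for 72 h before SYBR Green readout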", "conditions": "Potency: Plasmodium falciparum HB3 proliferation inhibition"}, "[11]": {"experiment": "Cytometry Cell-Based qHTS for Inhibitors of the mTORC1 Signaling Pathway in MEF cells (AID 2668); further: potency means the concentration at half of the fitted maximal effect", "summary_of_the_method": "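Pathway inhibition in WT Tsc2-rescued Tsc2-/-, p53-/- MEFs is measured as the Alexa-488 phospho-rpS6 to propidium iodide intensity ratio after 24 hrs of compound at 37 degree Celsius. PI-stained cell number gives viability.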"}, "[12]": {"experiment": "Validation screen for small molecules that induce DNA re-replication in MCF 10A normal breast cells (AID 463097); further: potency means the concentration at half of the fitted maximal effect; nearly all actives have a fitted effect of over 60% in size", "summary_of_the_method": "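DNA re-replication was detected as a rise in nuclei with elevated Hoechst fluorescence after a 48 hr compound exposure of MCF 10A cells at 37 C.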"}, "[13]": {"molecular_target": "Endonuclease 4 (Escherichia coli (strain K12)) (UniProt P0A6C1)", "experiment": "Counterscreen for APE1 Inhibitors: qHTS Validation Assay for Inhibitors of Endonuclease IV (AID 1708); further: on the % scale 0 is the no-effect control and ±100 the full control effect", "summary_of_the_method": "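Read-out: fluorescence rise (ex 525/em 598 nm) from incision of a TAMRA/BHQ-2 double-stranded THF abasic-site substrate (50 nM), measured kinetically; third-minus-first read difference gave reaction progress. Enzyme 2 nM.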"}, "[14]": {"experiment": "qHTS for Activators of Parkin Expression: LOPAC Validation Assay (FLuc Reporter) (AID 720573;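 further: 0% = DMSO and 100% = positive control compounds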)", "summary_of_the_method": "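A neuronal cell line harbouring FLuc and NLuc reporters behind the Parkin promoter was exposed to compounds for 24 h. Firefly luciferase signal, measured after 10 min with detection reagent, was scaled to DMSO and positive-control wells.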"}, "[15]": {"molecular_target": "Thioredoxin reductase 1, cytoplasmic (Rattus norvegicus) (UniProt O89049)", "experiment": "qHTS Assay for Inhibitors of Mammalian Selenoprotein Thioredoxin Reductase 1 (TrxR1) (AID 488773); further: nearly all actives have a fitted effect of over 40% in size; further: potency means the concentration at half of the fitted maximal effect", "conditions": "Potency: inhibition", "summary_of_the_method": "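Inhibition is scored from the loss of NADPH fluorescence between first and last reads of an 8-min kinetic run. Selenite (400 uM) was the substrate, added after 15 min compound preincubation at room temperature.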"}, "[16]": {"molecular_target": "Flap endonuclease 1 (Homo sapiens) (UniProt P39748)", "sequence (P39748 whole entry, looked up)": "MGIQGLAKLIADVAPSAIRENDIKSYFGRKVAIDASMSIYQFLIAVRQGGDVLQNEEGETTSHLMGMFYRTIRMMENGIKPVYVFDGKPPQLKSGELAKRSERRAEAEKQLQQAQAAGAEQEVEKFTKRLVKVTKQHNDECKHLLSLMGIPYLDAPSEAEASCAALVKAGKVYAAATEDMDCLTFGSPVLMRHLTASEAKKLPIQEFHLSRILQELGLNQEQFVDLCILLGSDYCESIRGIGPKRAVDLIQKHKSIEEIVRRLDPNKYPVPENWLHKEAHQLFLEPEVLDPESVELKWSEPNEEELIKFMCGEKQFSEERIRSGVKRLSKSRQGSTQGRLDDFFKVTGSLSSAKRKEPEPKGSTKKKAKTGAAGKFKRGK", "experiment": "qHTS Validation Assay for the Inhibitors of Human Flap endonuclease 1 (FEN1) (AID 488816); further: potency means the concentration at half of the fitted maximal effect", "summary_of_the_method": "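Enzyme reagent 10 nM; cpds pinned; 15 min RT preinc.; substrate 50 nM final; reads t=0 and 15 min; no-enzyme buffer wells as neg. control; normalized data, 4-parameter Hill fit.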"}, "[17]": {"experiment": "qHTS for differential inhibitors of proliferation of Plasmodium falciparum line 7G8 (AID 1815);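 further: potency means the concentration at half of the fitted maximal effect; parasite growth measured after three days of incubation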"}, "[18]": {"experiment": "qHTS for differential inhibitors of proliferation of Plasmodium falciparum line Dd2 (AID 1882); further: potency means the concentration at half of the fitted maximal effect; nearly all actives have a fitted effect of over 65% in size", "conditions": "Potency: Plasmodium falciparum Dd2 proliferation inhibition", "summary_of_the_method": "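RBC culture, 0.3% parasitemia / 2.5% Hct final; cpd added by pin tool in DMSO; 72 h, 37 C, 5% CO2; lysis buffer + SYBR Green I, o/n RT dark; FI 485/535; norm. to artemisinin 0.29 uM and DMSO.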"}, "[19]": {"experiment": "qHTS for differential inhibitors of proliferation of Plasmodium falciparum line D10 (AID 1877);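 further: potency means the concentration at half of the fitted maximal effect; parasites grown with compound for 72 h before DNA staining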"}, "[20]": {"molecular_target": "Mitogen-activated protein kinase 10 (Mus musculus) (UniProt Q61831)", "experiment": "JNK3 AlphaScreen Assay (AID 530; active means well fitted curve in either direction with a large enough effect, not every such curve was filed as active;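 further: kinase came from lysate of stimulated human HepG2 cells; signal reports phosphorylation of biotinylated GST-cJun 1-79 at Ser73 with 10 µM ATP; on the % scale 0 is the no-effect control and ±100 the full control effect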)", "summary_of_the_method": "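HepG2 lysate (IL-1b/TNFa pre-activated) + biotin-GST-cJun 1-79 + anti-pSer73 cJun; cpd titration, 15 min RT; ATP 10 uM start; Tris pH 7.6, MgCl2, DTT, vanadate; beads in EDTA buffer; AlphaScreen.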"}},
  "note": "“And” between values parts separate entries of the source, which are not always exact repeats. Equal values may be shown once. Results filed as inconclusive are left out. The source made the active and inactive calls. Unless noted, the call rests on the fitted dose curve; in most records, active means well fitted curve in the direction sought with a large enough effect; inconclusive means small, poorly fitted or top-dose-only effect, or another doubt; inactive means no such curve, though single readings can be large; an effect the other way counts as inactive or inconclusive.",
  "data": [
    {"smiles": "Nc1nc(N)c2nc(CNc3ccc(C(=O)NC(CCC(=O)O)C(=O)O)cc3)cnc2n1", "note": "(stereo unspecified)", "values": [
      {"measurement": "Potency", "setting": "[1]", "result": "20 µM (active)"},
      {"measurement": "outcome", "setting": "[2]", "result": "inactive"},
      {"measurement": "outcome", "setting": "[3]", "result": "inactive"}
    ]},
    {"smiles": "O=C(O)c1ccccc1C(=O)Nc1ccc(-c2ccccc2)cc1", "values": [
      {"measurement": "remaining parasite growth % (stronger effect = lower value)", "setting": "[4]", "result": 93.1, "unit": "%"},
      {"measurement": "activity, percent of control", "setting": "[5]", "result": 92.6, "unit": "%"}
    ]},
    {"smiles": "CC(=O)/C=C/c1ccccc1", "values": [
      {"measurement": "max response", "setting": "[6]", "result": 11.6, "unit": "%"},
      {"measurement": "Potency", "setting": "[7]", "result": "inactive"}
    ]},
    {"smiles": "c1ccc2c(c1)-c1cccc3cccc-2c13", "values": [
      {"measurement": "max response", "setting": "[6]", "result": 27.3, "unit": "%"}
    ]},
    {"smiles": "NO", "values": [
      {"measurement": "Potency", "setting": "[8]", "result": "inactive"},
      {"measurement": "Potency", "setting": "[9]", "result": "12.6 µM (active)"}
    ]},
    {"smiles": "COC1=CC(=O)OC(CCc2ccc3c(c2)OCO3)C1", "note": "(stereo unspecified)", "values": [
      {"measurement": "Potency", "setting": "[7]", "result": "inactive"}
    ]},
    {"smiles": "COc1cc([C@@H]2c3cc4c(cc3[C@H](O)C3COC(=O)[C@@H]32)OCO4)cc(OC)c1OC", "note": "(stereo partly specified)", "values": [
      {"measurement": "Potency", "setting": "[10]", "result": "15.8 µM (active)"},
      {"measurement": "Potency", "setting": "[11]", "result": "0.0465 µM (active)"},
      {"measurement": "Potency", "setting": "[12]", "result": "0.0355 µM (active)"}
    ]},
    {"smiles": "CC(C)NC[C@H](O)COc1cccc2[nH]ccc12", "values": [
      {"measurement": "outcome", "setting": "[13]", "result": "inactive"},
      {"measurement": "outcome", "setting": "[14]", "result": "inactive"}
    ]},
    {"smiles": "Oc1ccccc1O", "values": [
      {"measurement": "Potency", "setting": "[8]", "result": "35.5 µM (active)"},
      {"measurement": "outcome", "setting": "[13]", "result": "inactive"},
      {"measurement": "Potency", "setting": "[11]", "result": "10.4 µM (active)"},
      {"measurement": "Potency", "setting": "[15]", "result": "11.9 µM (active)"},
      {"measurement": "Potency", "setting": "[16]", "result": "5.97 µM (active)"},
      {"measurement": "outcome", "setting": "[14]", "result": "inactive"}
    ]},
    {"smiles": "CN1[C@@H](CC(=O)c2ccccc2)CCC[C@H]1C[C@H](O)c1ccccc1", "values": [
      {"measurement": "Potency", "setting": "[17]", "result": "6.31 µM (active)"},
      {"measurement": "Potency", "setting": "[18]", "result": "8.91 µM (active)"},
      {"measurement": "Potency", "setting": "[16]", "result": "inactive"}
    ]},
    {"smiles": "N#C/C(=C\\c1ccc(O)c(O)c1)C(=O)NCCCNC(=O)/C(C#N)=C/c1ccc(O)c(O)c1", "values": [
      {"measurement": "outcome", "setting": "[13]", "result": "inactive"},
      {"measurement": "Potency", "setting": "[17]", "result": "2.82 µM (active)"},
      {"measurement": "Potency", "setting": "[9]", "result": "2.24 µM (active)"},
      {"measurement": "Potency", "setting": "[19]", "result": "2.24 µM (active)"},
      {"measurement": "Potency", "setting": "[18]", "result": "3.16 µM (active)"},
      {"measurement": "Potency", "setting": "[10]", "result": "2 µM (active)"},
      {"measurement": "Potency", "setting": "[16]", "result": "0.67 µM (active)"}
    ]},
    {"smiles": "c1ccc(Nc2ccc3ccccc3c2)cc1", "values": [
      {"measurement": "outcome", "setting": "[20]", "result": "inactive"},
      {"measurement": "max response", "setting": "[6]", "result": "41.7% and -2.21%"}
    ]},
    {"smiles": "CCOC(=O)c1ccccc1N", "values": [
      {"measurement": "outcome", "setting": "[20]", "result": "inactive"}
    ]},
    {"smiles": "CCCCCCCCCC[Si](C)(C)CCC(=O)NC(Cc1ccc(C)cc1)c1ccccc1", "note": "(stereo unspecified)", "values": [
      {"measurement": "Potency", "setting": "[17]", "result": "3.55 µM (active)"},
      {"measurement": "Potency", "setting": "[9]", "result": "2.82 µM (active)"},
      {"measurement": "Potency", "setting": "[19]", "result": "3.55 µM (active)"},
      {"measurement": "Potency", "setting": "[18]", "result": "5.01 µM (active)"},
      {"measurement": "Potency", "setting": "[10]", "result": "2.82 µM (active)"}
    ]},
    {"smiles": "O=c1oc(Cl)c(Cl)c2ccccc12", "values": [
      {"measurement": "Potency", "setting": "[12]", "result": "5.01 µM (active)"},
      {"measurement": "Potency", "setting": "[15]", "result": "7.52 µM (active)"},
      {"measurement": "outcome", "setting": "[14]", "result": "inactive"}
    ]},
    {"smiles": "Nc1nc2ccc(Cl)cc2c2nc(-c3ccco3)nn12", "values": [
      {"measurement": "Potency", "setting": "[11]", "result": "5.85 µM (active)"}
    ]},
    {"smiles": "Nc1nc2[nH]c(=O)cnc2c(=O)[nH]1", "values": [
      {"measurement": "outcome", "setting": "[2]", "result": "inactive"},
      {"measurement": "Potency", "setting": "[15]", "result": "inactive"}
    ]}
  ]
}
